From PubChem
Hits are enriched below; roughly 2.6% of the tested compounds scored in any of these assays.
Shn3 inh set2 = Schnurri-3 reporter inhibition in Clone20 osteoblasts | Clone20 osteoblast Shn3 3'UTR firefly luciferase, 24 h | inhibition, % at 12.5 µM | actives 0.52% (n = 360,000);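 active means mean inhibition of at least 75% with every replicate also reaching 75%; inconclusive means mean inhibition at least 75% but some replicate below; inactive means mean inhibition below 75%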
CF NFkB inh = inhibitors of cystic fibrosis induced NF-kB | KKLEB NF-kB-GFP reporter, PAF-induced, GFP fluorescence overnight | inhibition, % at 5 µM | actives 0.86% (n = 360,000);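 active means at least 50% inhibition at 5 µM, scaled per plate between neutral and stimulator controls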;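 further: PAF is a Pseudomonas aeruginosa culture filtrate used as stimulus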
HIF-2a inh = HIF-2a inhibition | 786-0 RCC cells HIF-2a reporter, luciferase luminescence, overnight | inhibition, % at 18.8 µM | actives 0.72% (n = 360,000);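 active means inhibition of the luminescence signal of 40% or more relative to plate controls, in a single-dose primary screen at 18.75 µM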
KKLEB cytotox = CF airway cell cytotoxicity counter-screen; KKLEB CF airway cells viability, ATPlite luminescence, overnight; stronger effect = lower value; cells stimulated with P. aeruginosa culture filtrate; activity change (cytotoxicity), % at 5 µM; actives 0.36% (n = 360,000);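 active means corrected activity change at or below -50% at 5 µM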
Peg3 promoter = Peg3 promoter activity inhibition | AID 588405 | inhibition, % at 20 µM | HeLa PEG-Prom luciferase reporter, luminescence, overnight | actives 1.7% (n = 360,000);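 active means inhibition of at least 50% at 20 µM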
Mdm2-MdmX confirm = confirmation of inhibitors of human Mdm2/MdmX interaction, set 2. shares compounds with HIF-2a inh. SaOS-2 split-luciferase Mdm2/MdmX complementation, luminescence. inhibition, % at 8 µM. actives 99% (n = 740). AID 504601;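 active means mean inhibition of the luminescence signal across two replicates at or above 26 percent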
Target sequence (O15151 whole entry, looked up): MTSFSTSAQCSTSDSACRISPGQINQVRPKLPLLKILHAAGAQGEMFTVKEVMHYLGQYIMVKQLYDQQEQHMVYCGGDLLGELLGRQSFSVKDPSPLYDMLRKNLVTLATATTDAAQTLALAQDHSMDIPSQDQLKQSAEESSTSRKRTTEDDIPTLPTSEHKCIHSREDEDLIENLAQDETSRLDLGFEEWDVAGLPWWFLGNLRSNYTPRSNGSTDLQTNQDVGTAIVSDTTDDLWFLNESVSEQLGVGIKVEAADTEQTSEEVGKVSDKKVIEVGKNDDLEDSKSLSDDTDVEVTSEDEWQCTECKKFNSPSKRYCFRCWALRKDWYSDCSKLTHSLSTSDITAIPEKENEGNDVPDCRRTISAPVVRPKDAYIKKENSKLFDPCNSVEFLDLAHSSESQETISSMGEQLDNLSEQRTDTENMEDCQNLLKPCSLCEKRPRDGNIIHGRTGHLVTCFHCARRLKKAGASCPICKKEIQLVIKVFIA
Target sequence (Q00987 whole entry, looked up): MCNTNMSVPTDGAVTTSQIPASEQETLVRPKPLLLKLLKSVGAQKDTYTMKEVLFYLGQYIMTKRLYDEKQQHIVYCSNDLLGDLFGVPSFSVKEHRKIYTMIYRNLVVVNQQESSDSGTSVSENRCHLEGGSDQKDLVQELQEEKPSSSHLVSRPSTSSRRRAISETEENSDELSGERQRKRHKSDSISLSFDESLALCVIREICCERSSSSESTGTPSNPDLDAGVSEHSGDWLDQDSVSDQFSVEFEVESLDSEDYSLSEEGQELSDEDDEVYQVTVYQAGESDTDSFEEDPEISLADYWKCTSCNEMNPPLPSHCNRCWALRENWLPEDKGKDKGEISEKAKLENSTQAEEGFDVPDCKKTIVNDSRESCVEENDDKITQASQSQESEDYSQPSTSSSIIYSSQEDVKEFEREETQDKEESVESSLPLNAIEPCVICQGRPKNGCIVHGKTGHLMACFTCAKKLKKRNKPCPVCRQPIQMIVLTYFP
HIF-2a conf = HIF-2a inhibition, single concentration confirmation | shares compounds with HIF-2a inh | inhibition, % at 18.8 µM | actives 56% (n = 1,800) | AID 651580 | 786-0 RCC cells, HIF-2a luciferase reporter luminescence, overnight;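 active means mean inhibition across four replicates of at least 40 percent at the single tested concentration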
HIF-1a cs = inhibits HIF-1a reporter, a counter-screen for HIF-2a inhibitors | shares compounds with HIF-2a inh | MiaPaCa-2 HIF-1a luciferase reporter, desferoxamine, overnight | inhibition, % at 18.8 µM | actives 72% (n = 1,800) | AID 651589;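 active means mean inhibition of the reporter signal across four replicates at the single tested dose of 50% or more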
A number is an active result; n = inactive; u = inconclusive; x = no result shown.

SMILES	Shn3 inh set2	CF NFkB inh	HIF-2a inh	KKLEB cytotox	Peg3 promoter	HIF-2a conf	HIF-1a cs	others
O=C(Nc1ccc(F)cc1)Nc1cc(OCC(F)(F)F)cc(OCC(F)(F)F)c1	90.3	n	n	n	n	x	x	Mdm2-MdmX confirm=93.5
c1ccc(N2CCN(c3nc4cc5c(cc4s3)OCCO5)CC2)cc1	n	n	n	n	n	x	x
COc1ccc(/C=C/c2cc(-c3ccc(C)cc3)o[n+]2C)cc1	82.7	56.5	43.5	-62.2	66.9	53.5	102.8	Mdm2-MdmX confirm=102.0
CCn1c2ccccc2c2nnc(SCc3ccccc3)nc21	n	n	n	n	n	x	x
CCc1ccc(/C=C/C(=O)c2c(C)cc(C)[nH]c2=O)cc1	n	n	52	n	64	n	54
COc1ccc(C(=O)Nn2c(SCC(=O)NCC3CCCO3)nc3ccccc3c2=O)cc1 (stereo unspecified)	n	n	48.8	n	n	59.5	n
O=C(CCl)N(c1ccccc1)C1CCCCC1	96.7	92.1	60.7	-91.6	110.0	91.8	105.5	Mdm2-MdmX confirm=103.5
Cc1ccc(NC(=O)c2cc(NC(=O)c3ccco3)ccc2N2CCOCC2)cc1	n	n	n	n	n	x	x
O=C1C=CC(=O)N1CCNc1ncc(C(F)(F)F)cc1Cl	86	60	n	n	108	x	x	Mdm2-MdmX confirm=103
ON=C1c2ccccc2-c2ccc(O)cc21	n	n	n	n	n	x	x
CN(C)c1ccc(-c2cc(O)c3ncccc3c2)cc1	n	n	n	n	n	x	x
COC(=O)C(=C/C(C)=C/c1cccnc1)C(=O)OC	n	n	43.0	n	60.5	n	n
Cc1[nH]nc2c1C(c1cc(Br)cs1)C(C#N)=C(N)O2 (stereo unspecified)	n	60	43	n	n	40	92
COC(=O)c1cn(NC(=O)C2CCC(C)CC2)c(=O)c2ccccc12 (stereo unspecified)	n	n	n	n	n	x	x
CCOC(=O)C1=C(C)N=c2sc(=Cc3cc(Cl)c(OCC(=O)O)c(Cl)c3)c(=O)n2C1c1cccc(OC)c1 (stereo unspecified)	n	n	43.6	n	n	46.1	n
C#CCN(C[C@@H]1[C@@H](OC(=O)NC2CC2)[C@@H](OC(=O)NC2CC2)CN(C(=O)OC(C)C)N1C(=O)OC(C)C)S(=O)(=O)c1ccc(C)cc1	n	n	n	n	n	x	x
COc1ccc(-c2csc3ncn(CC(=O)N4CCOCC4)c(=O)c23)cc1	n	n	n	n	n	x	x
Nc1ccc(S(=O)(=O)NC2(C(F)(F)F)NC(=O)N(c3ccc(F)cc3)C2=O)cc1 (stereo unspecified)	n	n	n	n	n	x	x
COc1cc(C(CCN2CCCC2)c2c(OC)cc(OC)c3c(C)cc(=O)oc23)cc(OC)c1OC (stereo unspecified)	n	n	n	n	n	x	x
COc1ccc(NC(=O)CSc2ccccn2)cc1OC	n	n	n	n	n	x	x
CC(C)(C)c1ccccc1NC(=O)Nc1nc(C(N)c2ccccc2)cs1 (stereo unspecified)	n	n	n	n	n	x	x
O=C(CSc1nnc(NC(=O)c2cccc(F)c2)s1)NCC1CCCO1 (stereo unspecified)	n	n	n	n	n	x	x
CC(NC(=O)c1ccco1)C(=O)OCC(=O)c1ccc(Cl)s1 (stereo unspecified)	n	n	n	n	n	x	x
CS(=O)(=O)c1ccc(Nc2nc(C(N)Cc3ccc(C(F)(F)F)cc3)cs2)cc1 (stereo unspecified)	n	n	n	n	n	x	x
Cc1nonc1NC(=O)CSc1nc(C2CCCCC2)nc2ccccc12	n	n	44.8	n	n	n	68.1
SMILES	Shn3 inh set2	CF NFkB inh	HIF-2a inh	KKLEB cytotox	Peg3 promoter	HIF-2a conf	HIF-1a cs	others
COc1ccc2c(c1)OC13CCCCC1C2C(C(=O)c1ccccc1)C(=O)N3 (stereo unspecified)	n	n	n	n	n	x	x
COc1ccc(C(CC(=O)c2ccc(C)cc2)C(C#N)C#N)cc1OC (stereo unspecified)	n	102.5	55.6	-88.8	93.0	n	104.7
C/C(=N\NC(=O)C12CCC(C)(C(=O)O1)C2(C)C)c1ccccc1O (stereo unspecified)	n	n	n	n	n	x	x
Cc1cccc(CN2CCC(n3nccc3NC(=O)CCCc3ccccc3)CC2)c1	n	n	n	n	n	x	x
CC(C)=NOc1cc(NC(=O)CCl)cc([N+](=O)[O-])c1	n	79	44	-57	110	66	106	Mdm2-MdmX confirm=103
Cc1cc(C)n(NC(=S)NC2CCCCC2)c(=O)c1C#N	n	n	n	n	n	x	x
CC1CN(C(=O)Cn2c(=O)oc3ccccc32)CC(C)O1 (stereo unspecified)	n	n	n	n	n	x	x
O=C1c2ccccc2C2=Nc3ccccc3SC(c3ccc(Cl)cc3)C12 (stereo unspecified)	n	n	n	n	n	x	x
CCCNC(=O)c1nnsc1S(=O)(=O)c1ccc(Cl)cc1	92	89	79	n	101	69	57	Mdm2-MdmX confirm=103
Cc1cccc(-c2noc(-c3ccc4c(c3)OCO4)n2)c1	n	n	n	n	n	x	x
O=C(O)c1cccc(Nc2nc(-c3cc4ccccc4oc3=O)cs2)c1	n	n	n	n	n	x	x
c1c2c(cc3sc(N4CCOCC4)nc13)OCCO2	n	n	55.0	n	n	63.0	n
CCN(C(=O)COC(=O)/C(=C/c1ccccc1)n1nnnc1C)C1CCCCC1	n	n	42	n	n	n	63
CN1CCCC(OC(=O)/C(C#N)=C/c2ccccc2)C1 (stereo unspecified)	n	n	n	n	n	x	x
CCCn1c(Nc2nc3ccccc3n2C)nc2ccccc21	n	n	91.3	n	89.6	57.7	105.3	Mdm2-MdmX confirm=103.2
Cc1ccccc1Oc1cc(-n2ncc(Cl)c(Cl)c2=O)ncn1	96	96	98	-100	105	100	106
C=C1CC2(CC(c3ccccc3)OC(c3ccccc3)C2)OC1=O (stereo unspecified)	97.1	77.7	87.1	-65.8	95.9	91.3	105.8
Cc1cc(C)cc(OCC(=O)NCC2CCCO2)c1 (stereo unspecified)	n	n	52	n	n	69	70
CC(C)(C)c1ccc(/C=C/C(=O)NCCCN2CCOCC2)cc1	n	n	48	n	n	n	n
Clc1ccc(-n2ncc3c(N4CCCCCC4)ncnc32)cc1	n	n	66	-52	n	84	102
COc1ccc(OC)c2sc(NC(=O)CCS(=O)(=O)c3ccccc3)nc12	n	n	90.1	-55.4	n	n	56.5
CCn1c(Cl)c(C=O)s/c1=N\S(=O)(=O)c1ccccc1	99.3	87.9	94.9	-85.1	104.8	98.7	104.9	Mdm2-MdmX confirm=103.2
O=c1c2ccccc2nc(/C=C/c2ccc([N+](=O)[O-])o2)n1CCCO	96	n	80	n	104	54	106
CCOC(=O)c1ccc(S(=O)(=O)N2CCC(C(=O)NCC3COc4ccccc4O3)CC2)cc1 (stereo unspecified)	n	n	n	n	n	x	x
COc1cc2c(cc1OC)C(c1ccccc1)N(C(=O)CCl)CC2 (stereo unspecified)	n	n	92.6	n	102.0	99.2	106.2
O=C(NCCCN1C(=O)c2ccccc2C1=O)OCc1ccccc1	n	n	n	n	n	x	x
